Compound activity from PubChem BioAssay.
The list is not random: actives were taken first. Their share in the collection is about 28%.
CYP2C9 act = human CYP2C9 activators, primary screen, biochemical, luminescence. Cytochrome P450 2C9 (Homo sapiens), P11712. 96,000 tested, 1.4% active. recombinant CYP2C9, luciferin-H conversion; hits give high values; factor 1 = untreated enzyme, 0 = blocked. activation factor at 5 µM;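 active = activation factor of 2 or more for CYP2C9 at a 5 µM dose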
Mac1 fbg inh = inhibitors of CD11b/CD18 adhesion to fibrinogen, primary screen, K562 cells, luminescence. Integrin beta-2 (Homo sapiens) + Integrin alpha-M (Homo sapiens), P05107+P11215. ATPlite luminescence; Mn2+ added to activate the integrin. inhibition, % at 10 µM. 93,000 tested, 0.54% active. AID 1497, 2009;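 active = primary inhibition of 50% or more at 10 µM, then 40% or more on retest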
CYP2C9 inh = blockers of cytochrome P450 2C9 activity – biochemical, luminescence, ADME assay, primary screen; AID 777, 2007; inhibition, % at 5 µM; CYP2C9 Supersomes, luciferin-H conversion; 96,000 tested, 20% active; P11712;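 active = blocking of liver enzyme CYP2C9 beyond about 50% at 5 µM, limit read from the data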
CYP2C19 activ = human CYP2C19 activators, primary screen, biochemical, luminescence | Cytochrome P450 2C19 (Homo sapiens), P33261 | recombinant CYP2C19, luciferin-H EGE luminescence; hits give high values; 0 = fully inhibited enzyme, 1 = untreated enzyme | activation factor at 5 µM | 96,000 tested, under 10 active;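 active = activation factor of at least 2 at 5 µM in the primary screen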
Target sequence (P33261 whole entry, looked up): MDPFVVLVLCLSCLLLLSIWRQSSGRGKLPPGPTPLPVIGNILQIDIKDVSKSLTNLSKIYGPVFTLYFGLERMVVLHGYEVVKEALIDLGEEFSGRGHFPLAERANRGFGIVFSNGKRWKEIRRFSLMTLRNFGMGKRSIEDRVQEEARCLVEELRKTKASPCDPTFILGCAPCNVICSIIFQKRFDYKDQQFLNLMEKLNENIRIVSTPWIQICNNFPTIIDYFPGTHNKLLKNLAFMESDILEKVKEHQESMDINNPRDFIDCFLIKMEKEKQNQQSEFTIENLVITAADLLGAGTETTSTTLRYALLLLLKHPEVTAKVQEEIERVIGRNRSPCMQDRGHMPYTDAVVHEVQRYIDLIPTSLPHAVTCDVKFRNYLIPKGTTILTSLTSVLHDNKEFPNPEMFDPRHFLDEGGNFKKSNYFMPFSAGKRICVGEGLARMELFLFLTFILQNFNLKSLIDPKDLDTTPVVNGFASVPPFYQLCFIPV
CYP2C19 inh = blockers of cytochrome P450 2C19 activity – biochemical, luminescence, ADME assay, primary screen. P33261. CYP2C19 Supersomes, luciferin-H EGE luminescence, 30 min. inhibition, % at 5 µM. 96,000 tested, 21% active. AID 778, 2007;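 active = CYP2C19 inhibition above a set limit at 5 µM in the primary screen, cut at about 50% in these data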
CD11b adhes enh = enhancers of CD11b/CD18 adhesion to fibrinogen, primary screen, K562 cells, luminescence | ATPlite luminescence | activation, % at 10 µM | 93,000 tested, 0.07% active;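 active = 10 µM primary screen giving 50% or more activity, confirmed by 40% or more on retest at that dose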
Numbers stand for hits; - = inactive; . = no result given.

SMILES | CYP2C9 act | Mac1 fbg inh | CYP2C9 inh | CYP2C19 activ | CYP2C19 inh | CD11b adhes enh
Cc1ccc(S(=O)(=O)N(CC(=O)O)Cc2ccccc2F)cc1 | - | - | 51 | - | - | -
O=C(CCCC1=NS(=O)(=O)c2ccccc2N1)N1CCN(c2ccccc2)CC1 | - | - | - | - | - | -
O=c1cc(CSc2ccc(Cl)cc2)nc(N2CCCCC2)[nH]1 | - | - | - | - | - | -
Cn1c(C(=O)O)c(CC(=O)NCc2cccnc2)c2ccccc21 | - | - | 63 | - | - | -
CCOC(=O)Cc1cc(=O)c2c(=O)n(-c3ccccc3)[nH]c2[nH]1 | - | - | - | - | - | -
CCOC(=O)COc1ccc(C(=O)NC2CCCCC2)cc1 | 3 | - | - | - | - | -
CCCCn1nnc(NC(=O)CC23CC4CC(CC(C4)C2)C3)n1 | - | - | - | - | - | -
O=S1(=O)N=C2CCCCCN2C(c2ccncc2)N1 (stereo not given) | - | - | - | - | - | -
O=C(O)c1ccccc1OCCOCCOc1ccccc1C(=O)O | - | - | - | - | - | -
COc1ccc(C(=O)c2cc3ccc(O)cc3oc2=O)cc1 | - | - | - | - | 63 | -
O=S(=O)(/N=C(/c1ccc(F)cc1)N1CCCCC1)c1ccc(Cl)cc1 | . | - | . | . | . | -
O=C(Nc1cc(C(F)(F)F)ccc1-n1cncn1)c1ccc(Cl)cc1 | - | - | - | - | 74 | -
Cc1cc(C)cc(COn2ccnc2)c1 | - | - | - | - | 69 | -
CCN(Cc1ccccc1)C(=O)CSc1nc(C)cc(C)c1C#N | - | - | - | - | 62.3 | -
Cc1csc(Sc2ccc([N+](=O)[O-])cc2C(=O)OCC(=O)NC2CCCC(C)C2C)n1 (stereo not given) | - | . | 50 | - | 58 | .
O=C(COC(=O)c1ccc([N+](=O)[O-])s1)Nc1ncc(C(F)(F)F)cc1Cl | . | - | . | . | . | -
Cc1ccc(C(c2sc3nc(C)nn3c2O)N2CC(C)OC(C)C2)cc1 (stereo not given) | - | - | - | - | - | -
Cc1csc2nc(CCNS(=O)(=O)c3ccc4c(c3)OCCO4)cn12 | - | - | - | - | 62 | -
CCOC(=O)c1ccc(NC(=O)CCC2COc3ccccc3O2)cc1 (stereo not given) | - | . | 68.8 | - | - | .
CCOC(=O)Cn1c(=O)oc2cc(S(=O)(=O)Nc3c(C)cc(C)cc3C)ccc21 | - | - | - | - | - | -
O=C(c1cc(-c2cccs2)nc2ccccc12)N1CCN(S(=O)(=O)c2cccc(F)c2)CC1 | - | - | 69.4 | - | - | -
Cc1[nH]nc2c1C1(C(=O)N(Cc3ccc(Cl)cc3)c3ccccc31)C(C#N)=C(N)O2 (stereo not given) | - | - | 92 | - | 89 | -
COc1ccc(C(=O)NCc2nnc(SCC(=O)N3CCc4ccccc43)n2CCc2ccccc2)cc1 | . | - | . | . | . | -
COC(=O)C1=CNC=C(C(=O)OC)C1c1ccc(Cl)cc1 | - | - | 75 | - | 75 | -
CCn1c2ccccc2c2cc(NC(=O)CSc3nnc(-c4ccccc4)o3)ccc21 | - | - | 78 | - | 95 | -
SMILES | CYP2C9 act | Mac1 fbg inh | CYP2C9 inh | CYP2C19 activ | CYP2C19 inh | CD11b adhes enh
O=c1c2ccccc2nc(N2CCN(c3ccccc3)CC2)n1Cc1ccccc1 | - | - | 70.8 | - | - | -
COC(=O)c1ccc(C(=O)OC)c(NC(=O)COC(=O)C2CCCCC2)c1 | - | - | - | - | - | -
COc1cc(S(=O)(=O)N2CCN(c3ccccc3F)CC2)ccc1Cl | - | - | 90 | - | 99 | -
CC1CC(=O)c2cnc(Nc3cccc(C(F)(F)F)c3)nc2C1 (stereo not given) | - | - | - | - | 53.4 | -
O=C(Nc1cc(C(F)(F)F)ccc1-n1cncn1)c1ccc(-c2ccccc2)cc1 | - | - | 94 | - | 58 | -
O=C(c1cnn2ccccc12)N1CCN(C2CCCCC2)CC1 | - | - | - | - | - | -
CCOC(=O)c1cccc(NC(=O)CSc2nnc(C3CCCCC3)n2CC)c1 | - | - | - | - | - | -
CCOC(=O)Cn1nnnc1CN(Cc1ccc(OC)cc1)Cc1cc2cc(CC)ccc2[nH]c1=O | - | - | 95 | - | 97 | -
CCCCCCSc1cc(C)nc2ncnn12 | - | - | - | - | 66 | -
CSc1ncccc1C(=O)OCC(=O)NC(=O)NCCC(C)C | - | - | - | - | - | -
CN(C)S(=O)(=O)c1c(Cl)cccc1Cl | - | - | - | - | - | -
CC1(C)NC(=O)N(CC(=O)Nc2nc(-c3ccc(F)cc3)cs2)C1=O | - | - | - | - | - | -
Cc1ccc(-c2cc(N)n(Cc3ccc(Cl)cc3)n2)cc1 | - | . | 62 | - | 83 | .
COc1ccccc1-c1cc(C(=O)N2CCN(c3ccccc3OC)CC2)no1 | 2.7 | - | - | - | 54 | -
Cc1cc(C)c[n+](-c2nc3ccccc3nc2C(=C=[N-])C#N)c1 | - | - | - | - | - | -
CCCCSc1nc2c(cc1C#N)CCC2 | - | - | - | - | 57.7 | -
CSc1nnc(NC(=O)c2cc3ccccc3oc2=O)s1 | - | - | - | - | - | -
COc1ccc(CCN2C(=O)c3cccc4c(C(=O)N5CCCCC5)ccc(c34)C2=O)cc1OC | . | - | . | . | . | -
CC(C)[C@H](NC(=O)c1ccco1)C(=O)OCC(=O)N1CCc2ccccc21 | - | - | 87 | - | - | -
CCOC(=O)c1oc2cc(O)ccc2c(=O)c1-c1ccc(OC)cc1 | - | - | - | - | - | -
Nc1nnc(-c2cccnc2)s1 | - | - | - | - | - | -
COCc1cc(Sc2ccc(Cl)cc2Cl)nc(-c2ccccc2)n1 | - | - | - | - | - | -
O=C(Nc1ccc(Oc2ccccc2)cc1)c1cnc2n(c1=O)CCS2 | - | - | - | - | - | -
Cc1cc2nsnc2c(S(=O)(=O)NCC(=O)O)c1C | - | - | - | - | - | -
COC(=O)c1c(-c2ccc3ccccc3c2)csc1NC(=O)Cc1ccc(OC)c(OC)c1 | - | - | 79.7 | - | - | -
SMILES | CYP2C9 act | Mac1 fbg inh | CYP2C9 inh | CYP2C19 activ | CYP2C19 inh | CD11b adhes enh
COc1ccc(OC)c(S(=O)(=O)NCCc2ccccc2)c1 | - | - | 69 | - | 87 | -
COCCNC(C)C(=O)Nc1ccc(Br)cc1 (stereo not given) | - | - | - | - | - | -
CCc1c(C#N)c(SCCC(=O)Nc2cccc(OC)c2)nc2c1C(=O)CC(C)(C)C2 | - | - | 98 | - | 98 | -
CCCCNC(=O)CCCCCNS(=O)(=O)c1ccc(OC)cc1 | - | - | - | - | - | -
COc1ccccc1CN=Cc1[nH]c2ccc(Br)c(Cl)c2c1O | - | - | 73 | - | 85 | -
N#Cc1c(-c2ccc(Cl)cc2)ccn2nc(CCC(=O)O)nc12 | - | - | - | - | - | -
